# According to PubChem BioAssay (NCI):
# Compounds without any hit were thinned out: in the full panel of roughly 83,000, 20% have a hit.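 Note: values are percent growth. 100 is the growth of untreated cells, values between 100 and 0 indicate rising inhibition; between -100 and 0 indicates cell death.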 A number with no mark means an inactive call. The source made the active and inactive calls.
# Test system: NCI-H226 lung
# Test: NCI-60 one-dose screen, 48 h (100 = growth as untreated, 0 = no growth, -100 = all killed)
# Details: 10 µM unless noted
# Procedure: Growth inhibition of the NCI-H226 human Non-Small Cell Lung tumor cell line is measured as a screen for anti-cancer activity. Cells are grown in 96 well plates and exposed to the test compound for 48 hours. Compounds are tested at a single concentration, which is 10^-5 M for most compounds. The reported endpoint is percent growth (GI% or GIPRCNT), where numbers from 0 - 100% represent growth inhibition, and numbers from -100% - 0 represent cell death. For example, a value of 40 represents 60% growth inhibition. A value of 0 means no net growth occurred over the course of the experiment. A value of -40 indicates 40% of cells at the beginning of the experiment died by the end of the experiment. A value of -100 means all cells are dead at the end of the experiment.
# NCI-60 Human Tumor Cell Lines Screen was performed using the standard one-dose NCI protocol, which is described in more detail at https://dtp.cancer.gov/discovery_development/nci-60/default.htm.
# Compounds with GIPRCNT values below 10 were considered active. Activity score was based on GIPRCNT using the following formula: […]
# Score is 0 for GIPRCNT values of 100 or above, 50 for GIPRCNT values of 0, and 100 for GIPRCNT values of -100.
row,Structure (SMILES),growth
1,Nc1c(C(=O)O)[nH]c(=O)[nH]c1=O,93.8%
2,CCN(CC)CCN1C(=O)c2c(c3c4ccccc4[nH]c3c3[nH]c4ccccc4c23)C1=O,86.6%
3,CCN(CC)CCNc1ccc([N+](=O)[O-])c2sc3cc(Cl)ccc3c(=O)c12,84.9%
4,CNCCCOc1c(Br)cc(CCNC(=O)/C(Cc2cc(Br)c(OC)c(Br)c2)=N/O)cc1Br,75.1%
5,Oc1ccc(Cl)cc1Sc1cc(Cl)ccc1O,88.4%
6,COc1ccc(OCC(O)CN2CCN(c3ccc(Cl)cc3)CC2)cc1 (stereo not given),86.3%
7,COc1ccc2c(c1)OC(N(C(C)=O)C(C)=O)=C(C#N)C2c1ccc(F)cc1 (stereo not given),75.2%
8,O=C(O)c1ccccc1C(=O)c1ccc(I)cc1,101%
9,CS(=O)(=O)OCC(COS(C)(=O)=O)C(c1ccccc1)c1ccccc1,103%
10,COc1cc(/C=C/C(=O)c2c(C)[n+]([O-])c3ccccc3[n+]2[O-])ccc1O,98.5%
11,CC(=O)c1cc2c(N)c(C(=O)Nc3cccc(Cl)c3)sc2nc1C,87.3%
12,COc1ccc(SC2c3ccc(O)cc3Oc3nc(N)c(C#N)c(N)c32)cc1 (stereo not given),117%
13,COc1ccccc1C(OC(C)=O)OC(C)=O,94%
14,COc1ccc2c(c1)O/C(=C/c1ccc(OCC(=O)Nc3ccc(S(N)(=O)=O)cc3)cc1)C2=O,86.9%
15,CC(=O)n1cc(/C=C2\N=C(c3ccc(Cl)cc3)N(c3ccc(S(=O)(=O)Nc4nccs4)cc3)C2=O)c2ccccc21,94.7%
16,Cn1cnc([N+](=O)[O-])c1N1c2ccncc2Sc2ccncc21,82.1%
17,O=[N+]([O-])c1ccc(NS(=O)(=O)c2cc(Cl)ccc2Cl)c2ccccc12,65.7%
18,Nc1nc(-c2cc3c(cc2Cl)NC(=O)/C3=C/c2ccccc2)cs1,71.8%
19,C=C1C(=O)O[C@H]2[C@H]1CC/C(COC(=O)n1ccnc1C)=C\CC[C@@]1(C)O[C@@H]21,91.2%
20,NS(=O)(=O)c1ccc(Nc2nc(O)c(/C=C3\C=Nc4ccccc43)s2)cc1,99.6%

row,Structure (SMILES),growth
1,O=S(c1ccccc1)c1ccc2nnnn2n1 (stereo not given),103%
2,O=c1[nH]ccc2nc(N3CCC(O)CC3)nc(Nc3cccc(C(F)(F)F)c3)c12,57.4%
3,Nc1ncnc2c1c(-c1ccc(Oc3ccccc3)cc1)nn2C[C@H]1SSC[C@@H]1O,22.9%
4,CCOC(=O)C1=C(N)Oc2cc(OC)ccc2C1c1ccc(F)c(F)c1 (stereo not given),68%
5,O=C(O)c1cccc2oc(-c3ccccc3O)nc12,63%
6,CCN(CC)CCNC(=O)c1c(C)[nH]c(/C=C2\C(=O)Nc3cc(NC(=O)NC(=O)c4ccc(OC)cc4F)ccc32)c1C,108%
7,NC(CCCC(N)C(=O)c1ccccc1)C(=O)O (stereo not given),102%
8,ClC1c2ccccc2CCc2ccccc21,96.7%
9,O=C(O)c1ccc2nc(-c3ccc(OCCCCCOc4ccc(-c5nc6ccc(C(=O)O)cc6[nH]5)cc4)cc3)[nH]c2c1,63.4%
10,c1ccc([Se]CCCN2CCN(CCC[Se]c3ccccc3)CC2)cc1,116%
11,COc1cc2nc(C(=O)N3CCCCC3)cc(Nc3ccccc3)c2cc1OC,107%
12,NC(=O)C1=C[C@H]2[C@H]3C=C[C@@]2(O)C(=O)O[C@@H]3O1,47.6%
13,CC1OC(n2c3ccccc3c3c4c(c5c6ccccc6[nH]c5c32)C(=O)N(CCN[C@@H]2CCC[C@H]2N)C4=O)CC(O)C1O (stereo not given in full),17.4%
14,Cc1cc(SCc2ccc(Cl)cc2Cl)nc(SCc2ccc(Cl)cc2Cl)n1,96%
15,Cc1cn(-c2nc3c(c(NCc4ccccc4)n2)COCC3)c2cccc(C(N)=O)c12,56.4% [0.5 µM]
16,C=C1C(=O)O[C@H]2[C@H]1CC/C(COC(=O)c1ccc(Cl)nc1)=C\CC[C@@]1(C)O[C@@H]21,-9.06% (active)
17,COCCNC(C(=O)c1ccccc1)c1ccccc1 (stereo not given),91%
18,Nc1nccc(=S)[nH]1,103%
19,COc1ccc(/C=C/C(=O)/C=C(/C=C/c2ccc(OC)c(OC)c2OC)OB(F)F)c(OC)c1OC,75.6%
20,CN[C@@H](CCCNC(N)=NC/C=C(/C)CCC=C(C)C)C(=O)N(C)[C@@H](CCCNC(N)=NCC=C(C)C)C(=O)N[C@H](C)[C@H](OS(=O)(=O)O)c1ccc(OS(=O)(=O)O)c(COS(=O)(=O)O)c1,89.1%
